Screens: PubChem BioAssay, Sanford-Burnham Center for Chemical Genomics
This is one part of a sample in which hits are shown more often than they occur.
Artemis endo inh: Artemis endonuclease inhibitors, primary screen, biochemical, fluorescence intensity, FAM/BHQ-1 hairpin substrate. 30,000 tested, 0.78% active. inhibition, % at 10 µM. recombinant Artemis, quenched FAM hairpin cleavage fluorescence;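 active = at 10 µM dose, at least 30% inhibition, measured as corrected fluorescence normalized to stimulator and neutral control wells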
Target sequence (Q96SD1 whole entry, looked up): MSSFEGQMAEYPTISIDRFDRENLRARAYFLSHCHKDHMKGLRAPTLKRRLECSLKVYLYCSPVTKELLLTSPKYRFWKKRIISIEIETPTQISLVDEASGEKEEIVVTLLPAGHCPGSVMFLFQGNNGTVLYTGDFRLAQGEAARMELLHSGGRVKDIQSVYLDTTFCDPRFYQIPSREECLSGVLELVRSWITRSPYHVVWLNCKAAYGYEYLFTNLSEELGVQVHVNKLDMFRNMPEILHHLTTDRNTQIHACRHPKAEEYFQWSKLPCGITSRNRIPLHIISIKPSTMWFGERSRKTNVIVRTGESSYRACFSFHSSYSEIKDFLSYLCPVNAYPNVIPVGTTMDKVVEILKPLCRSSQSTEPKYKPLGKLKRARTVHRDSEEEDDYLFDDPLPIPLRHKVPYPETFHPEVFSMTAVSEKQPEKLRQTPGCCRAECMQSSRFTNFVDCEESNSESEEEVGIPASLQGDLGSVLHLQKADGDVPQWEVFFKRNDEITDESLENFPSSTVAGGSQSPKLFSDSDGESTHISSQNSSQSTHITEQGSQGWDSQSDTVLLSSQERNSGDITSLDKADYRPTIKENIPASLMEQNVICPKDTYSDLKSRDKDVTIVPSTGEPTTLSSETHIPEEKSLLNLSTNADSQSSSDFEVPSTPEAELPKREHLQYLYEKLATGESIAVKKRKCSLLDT
The depositor's hits bear a star.

SMILES	Artemis endo inh
Cc1ccc(CNC(=O)c2cc3c(=O)n4ccccc4nc3n(Cc3ccco3)c2=N)cc1	41.3*
Cc1ccc(Nc2cc(C)nc3nnnn23)cc1	-2.1
CC1Cc2ccccc2N1C(=O)CSc1nc2c(c(=O)n(C)c(=O)n2C)n1Cc1ccc(F)cc1 (stereo not given)	11.7
O=C(c1nn(Cc2ccccc2)c(=O)c2ccccc12)N1CCN(C/C=C/c2ccccc2)CC1	11.9
Cc1cccc(Nc2nnc(-c3ccc(C(=O)N4C[C@H]5C[C@H](C4)c4cccc(=O)n4C5)cc3)c3ccccc23)c1	15.0
O=C(c1ccccc1)c1cc2ccccc2o1	-1.3
COc1ccc2nc(-c3cccc(N)c3)[nH]c2c1	1.3
O=c1[nH]nc(Cc2ccc3ccccc3n2)c2ccccc12	-5.0
CC(=O)N/C(=C/c1ccc2c(c1)OCO2)C(=O)NCCCO	-12.7
O=C(CSc1nnc(NCc2ccccc2)s1)c1ccco1	3.9
CCCCOCCCNC(=O)/C=C/c1ccccc1Cl	-2.5
CCOC(=O)c1ccccc1NC(=O)CSc1ccccc1	-4.6
CC(C)CCn1c(N2CCN(c3cccc(Cl)c3)CC2)nc2c1c(=O)[nH]c(=O)n2C	26.6
c1ccc(-c2c(-c3ccccc3)n(Cc3ccco3)c3ncnc(NCCCn4ccnc4)c23)cc1	44.1*
Cc1cccc(NC(=O)CC2SC(=O)N(c3ccccc3)C2=O)c1 (stereo not given)	1.5
COc1ccc(Cl)cc1Nc1nc(C)cc(C)c1C(N)=O	-7.0
COc1ccc(CN(C(=O)c2cnccn2)C(C(=O)Nc2ccc(F)cc2)c2ccccc2)cc1 (stereo not given)	1.4
Clc1ccc(Nc2ccc(-n3ccnc3)nn2)cc1Cl	19.1
CCOc1ccc(/C=N/NC(=O)COc2ccccc2-c2ccccc2)cc1	17.5
CCCCCCOc1ccc(/C(N)=N/O)cc1	-7.0
O=C(Nc1ccccc1)OCc1cc(-c2ccccc2Cl)on1	12.1
CCCCNS(=O)(=O)c1ccc2nc(SCC(=O)c3ccc(C#N)cc3)[nH]c2c1	4.1
Cn1c(SCC(=O)Nc2ccc3nc(SCC(=O)N4CCCC4)sc3c2)nnc1-c1ccc(N)cc1	20.7
CCOC(=O)c1ccc(NC2=CC(=O)C(=O)c3ccccc32)cc1	66.1*
O=C(Nc1nc2nc(-c3ccccc3)cc(=O)n2[nH]1)c1ccccc1	-0.9
SMILES	Artemis endo inh
Cc1ccc(S(=O)(=O)N2CCC[C@H]2C(=O)OC(C)C(=O)Nc2ncc(Cl)cc2Cl)cc1 (stereo not given in full)	3.5
c1ccc2c(N3CCCC3)nc(-c3ccncc3)nc2c1	3.2
COc1cccc(Nc2nc(NCCO)c3ccccc3n2)c1	-7.2
Cc1ccc(NC(=O)N2C(=O)C3(OCCO3)c3ccccc32)cc1	1.7
Cc1ccc(O)c(N=CC2=C(O)c3ccccc3C2=O)c1	38.0*
Cc1ccc(N/C=C/C(=O)c2sc(-c3ccccc3)nc2C)cc1	-4.8
Cc1nn(C)c(C)c1CN(C)C(=O)CCCC(=O)O	-5.6
Cc1nnsc1NC(=O)OCc1ccc(C(F)(F)F)cc1	-2.7
COC(=O)c1cc(C(=O)OC)cc(S(=O)(=O)Nc2ccc(Cl)c(N)c2)c1	11.9
O=C(O)C(=O)/C(=C\c1ccccc1)c1ccc2ccccc2n1	-8.4
Nc1[nH]n2c(=O)cc(-c3ccccc3)nc2c1N=Nc1ccccc1	47.3*
O=C(CCCSc1ccccc1)Nc1nc(-c2ccccn2)cs1	57.9*
O=C(N/N=C/c1ccc([N+](=O)[O-])o1)c1cc(-c2cccc(Br)c2)nc2ccccc12	38.8*
CC(=O)N(/N=C1\Sc2ccccc2C1=O)c1ccc(C)cc1C	10.1
Cc1n[nH]c(C)c1S(=O)(=O)Nc1ccc2c(c1)OCCO2	-6.9
O=C(c1ccc(F)cc1)N1CCCCC(Sc2nnnn2-c2ccccc2)C1=O (stereo not given)	6.0
O=c1oc2cc(Cl)ccc2n1CSc1nc2ccccc2s1	9.6
Cc1cccc(C(=O)N2CCN(c3ccc([N+](=O)[O-])c(N4CCOCC4)c3)CC2)c1	2.0
COC(=O)c1ccccc1NC(=O)CSc1nnc(-c2cccc(NC(C)=O)c2)n1C	-7.3
C=CCOc1ccc(CNc2nccs2)cc1OC	-2.3
CC(C)Oc1ccc(Cc2c(O)nc(NCCCN(C)C)[nH]c2=O)cc1	0.4
CCOc1cc(/C=C2\N=C(SC)SC2=O)cc([N+](=O)[O-])c1OC(C)=O	33.4*
Cc1cc(Nc2nc3ccccc3[nH]c2=O)n(-c2ccccc2)n1	3.9
CCOC(=O)/C(=C\Nc1ccc(OC(F)(F)F)cc1)Sc1ncc(C(F)(F)F)cc1Cl	-0.8
CCOC(=O)N1CCN(C(=O)c2ccc(N3C(=O)c4ccccc4C3=O)cc2)CC1	-6.7
SMILES	Artemis endo inh
Cc1ccc(C)c(/C(O)=C2\C(=O)C(=O)N(CCCn3ccnc3)C2c2cccnc2)c1 (stereo not given)	-4.8
O=C(c1ccccc1-c1ccccc1)N1CCCC1	-10.7
O=C(Cc1ccccc1)Nc1ccc(N2CCCC2)cc1	58.8*
COc1cc(-c2[nH]nc3c2C(c2ccoc2)C(C#N)=C(N)O3)cc(OC)c1OC (stereo not given)	6.5
CC1Cc2ccccc2N1C(=O)CSc1nnc2c(n1)[nH]c1ccccc12 (stereo not given)	35.5*
Cc1ccc(NC(=O)CN2C(=O)S/C(=C\c3cccn3-c3cccc(C(=O)O)c3)C2=O)c(C)c1	32.0*
Cc1ccc(/C=N\Nc2nc3ccc(Cl)cc3[nH]2)o1	-4.4
O=C(Nc1ccc2c(c1)OCO2)C1Cc2ccccc2CN1S(=O)(=O)c1cccs1 (stereo not given)	8.7
CC(C)n1c(=N)c(C(=O)NCCc2ccccc2)cc2c(=O)n3ccccc3nc21	1.6
CC(C)Oc1cccc(C(=O)NC(=S)Nc2cccc(C(F)(F)F)c2)c1	0.1
Cc1cc(C)cc(CC(Cc2nc3ccccc3[nH]2)c2nc3ccccc3[nH]2)c1 (stereo not given)	11.2
Cc1cc(Cl)cc(Br)c1OCCNCC(C)O (stereo not given)	30.6*
CCOc1ccc(C(C)(C)C)cc1S(=O)(=O)N1CCOCC1	-4.5
Cc1c(NC(=O)c2ccc(F)c(S(=O)(=O)N3CCOCC3)c2)c(=O)n(-c2ccccc2)n1C	2.5
CCCC(=O)N1CCN(c2ccc(NC(=O)C(C)(C)C)cc2)CC1	-6.0
CC(C)CC(c1nnnn1Cc1ccccc1)N1CCN(C(=O)c2ccco2)CC1 (stereo not given)	5.4
O=C(Cc1ccccc1)NC(Nc1ccccc1)C(Cl)(Cl)Cl (stereo not given)	31.1*
COc1ccc(Cl)cc1NC(=O)C(C)Sc1n[nH]c(N)n1 (stereo not given)	0.0
C=CCCCCCCCCC(=O)NNC1=CC(=O)CC(C)(C)C1	-0.8
Cc1ccccc1-c1coc2cc(O)ccc2c1=O	7.7
O=C(Nc1nc2n(n1)C(c1ccccc1)C=C(c1ccccc1)N2)c1ccco1 (stereo not given)	11.4
Nc1ccc2nc(-c3ccc(N)c(Cl)c3)[nH]c2c1	22.5
COc1ccc(C(=O)Nc2ccc(OCC(F)(F)C(F)F)c(C(F)(F)F)c2)cc1OC	9.7
Cn1nc(C(=O)Nc2cccc(C(F)(F)F)c2)ccc1=O	3.5
COC(=O)c1cn(C(=O)c2cccs2)c2ccccc12	3.5
SMILES	Artemis endo inh
Cc1cccc(CN2C(=O)CCSc3ccc(Cl)cc32)c1	10.8
O=C(Oc1ccc([N+](=O)[O-])cc1)c1cc(-c2ccccc2)nc2ccccc12	-0.9
O=C(Cc1ccccc1)NC(Nc1cccc2ccccc12)C(Cl)(Cl)Cl (stereo not given)	-0.5
COCCCn1c(=N)c(C(=O)NC2CCCCC2)cc2c(=O)n3ccccc3nc21	1.6
COc1ccc(/C=C2\N=C(SC)SC2=O)cc1OC	-1.7
Cc1cc(Cl)ccc1OC(C)C(=O)N1CCCN(C(=O)C(C)Oc2ccc(Cl)cc2C)CC1 (stereo not given)	9.3
O=C(COc1ccccc1C(=O)N/N=C\c1ccc(O)c(O)c1)N/N=C/c1ccc(O)c(O)c1	66.2*
CCC(=O)Nc1ccc(N2CCN(Cc3ccccc3)CC2)cc1	10.5
COc1ccc(C(=O)c2c(C(F)(F)F)oc3c2C(=O)c2ccccc2C3=O)cc1OC	35.7*
Cc1cccc(C)c1OCC(=O)N/N=C/c1ccc2c(c1)OCO2	-5.3
